Measured values as given in a collection of fitness landscapes (doi:10.1126/science.1257360).
Over roughly 140,000 sequences, “enrichment ratio after two sorts for PhoP signalling” has its median near 0; the highest 2% begin near 11. The entries come from a sample that favours the highest values as a whole.

B1: PhoQ; a variant is named by its letters at X, in order, P23837 (parent)
chain: MKKLLRLFFPLSLRVRFLLATAAVVLVLSLAYGMVALIGYSVSFDKTTFRLLRGESNLFYTLAKWENNKLHVELPENIDKQSPTMTLIYDENGQLLWAQRDVPWLMKMIQPDWLKSNGFHEIEADVNDTSLLLSGDHSIQQQLQEVREDDDDAEMTHSVAVNVYPATSRMPKLTIVVVDTIPVELKSSYMVWSWFIYVLSANLLLVIPLLWVAAWWSLRPIEALAKEVRELEEHNRELLNPATTRELTSLVRNLNRLLKSERERYDKYRTTLTDLTHSLKTPLXXLQXXLRSLRSEKMSVSDAEPVMLEQISRISQQIGYYLHRASMRGGTLLSRELHPVAPLLDNLTSALNKVYQRKGVNISLDISPEISFVGEQNDFVEVMGNVLDNACKYCLEFVEISARQTDEHLYIVVEDDGPGIPLSKREVIFDRGQRVDTLRPGQGVGLAVAREITEQYEGKIVAGESMLGGARMEVIFGRQHSAPKDE

Variants of: B1
Test: enrichment ratio after two sorts for PhoP signalling (ratio (wild type AVST 3.29)); higher = more functional
Conditions: with PhoP (E. coli)

Variant | enrichment ratio
TGHV | 16.1
YHQM | ≤ 0.25
DRRP | ≤ 0.25
ANSC | 11.9
ANSK | ≤ 0.25
ARSC | ≤ 0.25
TKSC | 5.09
ADSC | ≤ 0.25
AKSC | 23.2
VIHS | ≤ 0.25
QISE | ≤ 0.25
IIPR | ≤ 0.25
TIIG | ≤ 0.25
TSWT | 13.4
MKWT | ≤ 0.25
LCWT | ≤ 0.25
QLWT | ≤ 0.25
QEWT | 11.3
MPWT | ≤ 0.25
QRWT | ≤ 0.25
QIWT | 20.8
MEWT | 34.7
MMWT | ≤ 0.25
TPWT | ≤ 0.25
QQWT | ≤ 0.25

Variant | enrichment ratio
LESG | ≤ 0.25
KRHA | ≤ 0.25
DVYV | ≤ 0.25
SDAE | ≤ 0.25
YELP | ≤ 0.25
EIRK | ≤ 0.25
ESAA | ≤ 0.25
EVKR | ≤ 0.25
KHRA | ≤ 0.25
IFHG | ≤ 0.25
MCIH | ≤ 0.25
MRWT | ≤ 0.25
YTWT | ≤ 0.25
VRWT | ≤ 0.25
NEWT | 32
QGWT | 36
KEWT | ≤ 0.25
ITWT | ≤ 0.25
TTWT | 15
FFWT | ≤ 0.25
FQWT | ≤ 0.25
MQWT | 21.2
DMWT | ≤ 0.25
NKIQ | ≤ 0.25
ENRF | ≤ 0.25

Variant | enrichment ratio
PLPI | ≤ 0.25
WSFP | ≤ 0.25
YDQD | ≤ 0.25
VCTS | ≤ 0.25
WTPD | ≤ 0.25
SKDW | ≤ 0.25
EAPV | ≤ 0.25
PSRQ | ≤ 0.25
MGCC | ≤ 0.25
VYFN | ≤ 0.25
VGPY | ≤ 0.25
LCTR | ≤ 0.25
KSWT | ≤ 0.25
LEWT | 12.5
RLWT | ≤ 0.25
LLWT | ≤ 0.25
SEWT | 13.2
TDWT | 25.1
ADWT | ≤ 0.25
TEWT | 12.8
LRWT | ≤ 0.25
HPWT | ≤ 0.25
SPWT | ≤ 0.25
SLWT | ≤ 0.25
MNIK | ≤ 0.25

Variant | enrichment ratio
LKPQ | ≤ 0.25
MYHS | ≤ 0.25
LAEQ | ≤ 0.25
KQHW | ≤ 0.25
LWPI | ≤ 0.25
IYVA | ≤ 0.25
RPSC | ≤ 0.25
GEHV | ≤ 0.25
YVEW | ≤ 0.25
RVGM | ≤ 0.25
SLSL | 10.7
NGSL | ≤ 0.25
TISL | 19.4
GGSL | 3.4
NISL | 0.771
GLSL | 11.5
GLSK | ≤ 0.25
WISL | ≤ 0.25
VLSL | 0.415
TLSL | 15.8
GDSL | ≤ 0.25
TGSL | 16.8
WCCL | ≤ 0.25
